The list is not random: actives were taken first. Their share in the collection is about 2.8%.
PP1 counter = PP1-alpha phosphatase inhibitors, primary screen, counter-screen for PP5 inhibitor project, biochemical, fluorescence, OMFP substrate, single point; Serine/threonine-protein phosphatase PP1-alpha catalytic subunit (Homo sapiens), P62136; purified PP1alpha; inhibition, % at 6.7 µM; actives 0.9% (n = 320,000);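 active = inhibition above the mean inhibition of all tested compounds plus 3 SD, computed separately for each screening campaign, cut at about 15% in these data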
PG9 Ab binder = binders of HIV-1 gp120 antibody PG9, primary screen, biochemical, TR-FRET; HIV-1 gp120 / PG9 antibody interaction; TR-FRET gp120-PG9 antibody binding; inhibition, % at 6.7 µM; actives 0.43% (n = 360,000); AID 624416, 2012; in the data active = inhibition above about 8.5%
PP5 inh = PP5 phosphatase inhibitors, primary screen, biochemical, fluorescence. Serine/threonine-protein phosphatase 5 (Homo sapiens), P53041. purified PP5c, OMFP substrate fluorescence. inhibition, % at 6.7 µM. actives 0.18% (n = 320,000);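 active = inhibition above the campaign's mean inhibition across all tested compounds plus 3 SD, cut at about 9.5% in these data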;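 note: 0% = DMSO only and 100% = 100 µM cantharidin control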
Target sequence (P53041 whole entry, looked up): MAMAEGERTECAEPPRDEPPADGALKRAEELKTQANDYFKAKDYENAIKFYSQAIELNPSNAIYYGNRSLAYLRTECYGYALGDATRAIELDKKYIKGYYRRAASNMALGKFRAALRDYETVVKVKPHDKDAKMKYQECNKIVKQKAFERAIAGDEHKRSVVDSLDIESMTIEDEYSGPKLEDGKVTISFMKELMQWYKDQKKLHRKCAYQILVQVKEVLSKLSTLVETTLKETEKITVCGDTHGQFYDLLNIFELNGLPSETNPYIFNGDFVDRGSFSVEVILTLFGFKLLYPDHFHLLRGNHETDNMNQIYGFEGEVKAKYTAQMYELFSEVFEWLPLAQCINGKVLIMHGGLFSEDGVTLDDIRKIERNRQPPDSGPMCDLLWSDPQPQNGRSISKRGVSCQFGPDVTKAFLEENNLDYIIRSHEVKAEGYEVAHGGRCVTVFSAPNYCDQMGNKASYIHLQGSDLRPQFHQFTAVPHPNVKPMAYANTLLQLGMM
JMJD2C inh = inhibitors of GASC-1 histone demethylase, primary screen, biochemical, fluorescence, DELFIA europium; inhibition, % at 2.35 µM; actives 0.069% (n = 330,000); GST-JMJD2C(1-420) H3K9me3 demethylation; Lysine-specific demethylase 4C (Homo sapiens), Q9H3R0; AID 2099, 2009;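 active = more than half of a compound's replicate wells show inhibition beyond 50%, single wells judged on their own value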;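 note: signal counts dimethyl H3K9 product captured on neutravidin plate; 0% = median of DMSO wells and 100% = 0.3 times that DMSO median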
KLK7 zymogen act = proKLK7 zymogen activators, primary screen, biochemical, fluorescence intensity; Kallikrein-7 (Homo sapiens), P49862; purified proKLK7, EDANS-DABCYL substrate fluorescence; 100% is mature enzyme control, 0% vehicle; activation, % at 7 µM; actives 0.9% (n = 370,000); AID 652039, 2013;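 active = activation above the mean of all tested compounds plus 3 SD, computed per campaign excluding outliers beyond control limits, cut at about 13% in these data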
Rev-erbA mod = modulators of Rev-erb alpha DNA binding, primary screen, biochemical, FITC-DNA, fluorescence polarization, uHTS; Nuclear receptor subfamily 1 group D member 1 (Homo sapiens), P20393; Rev-erbα–FITC-DNA binding, 90 min; activity, % at 10 µM; actives 0.79% (n = 370,000); AID 1259318, 2017;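 active = activity above about 14%, limit read from the data; passing the limit was not always enough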;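 note: 0% = DMSO wells with 35 nM protein and 100% = DMSO wells with 750 nM protein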
KLK7 act conf = proKLK7 zymogen activators, confirmation, biochemical, fluorescence intensity, triplicate. shares compounds with KLK7 zymogen act. purified proKLK7, EDANS-DABCYL substrate fluorescence; scaled: vehicle 0, mature enzyme 100. activation, % at 7 µM. actives 68% (n = 3,200). AID 686949, 2013;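 active = activation, as change over the incubation, above the mean of all tested compounds plus 3 SD, cut at about 13% in these data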
EDANS-DABCYL int = EDANS-DABCYL substrate optical interference, artefact control for kallikrein-7 zymogen activator project, biochemical, fluorescence intensity, high throughput | no enzyme, 4 h; solvent 0%, active enzyme control 100% | shares compounds with KLK7 zymogen act | actives 80% (n = 3,200) | activation, % at 7 µM;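 active = activation above the all-compound mean plus 3 SD, ignoring values outside control-based bounds, cut at about 4.8% in these data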;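 note: value is the 4 h activation minus the activation read at time zero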
Starred values were filed as active, the others as inactive; i = inactive; / = no result shown.

SMILES	PP1 counter	PG9 Ab binder	PP5 inh	JMJD2C inh	KLK7 zymogen act	Rev-erbA mod	KLK7 act conf	EDANS-DABCYL int
CCOc1ccc2nc(NCCNC(=O)CC)c(C#N)cc2c1	-1	1	1	-10	29*	10	40*	44*
COc1ccccc1NC(=O)CSc1nc2c(sc3ccccc32)c(=O)n1CCN(C)C	3	-1	4	1	16*	1	1	-2
O=C(NC1CCCCN(Cc2cccc(C(F)(F)F)c2)C1=O)c1ccc(-c2ccccc2)cc1 (centres undefined)	/	/	/	/	-1	-2	/	/
O=C(c1ccccc1OCc1ccccc1)N(Cc1ccccn1)CC1CCCO1 (centres undefined)	/	/	/	/	0	-4	/	/
COc1ccc(NC(=S)Nc2ccc3c(c2)c(=O)n(C)n3-c2ccccc2)cc1	/	0	/	/	42*	-10	36*	48*
O=C(O)c1cc2c(ccc3ccccc32)oc1=O	0	2	-2	6	34*	6	41*	42*
O=C1NC(c2ccc3c(c2)OCO3)c2c(-c3ccccc3)n[nH]c21 (centres undefined)	/	0	/	/	0	-5	/	/
CC(=O)Nc1cccc(-c2nc3ccc(NC(C)=O)cc3s2)c1	4	0	2	-2	26*	1	22*	21*
CCCNC(=O)Cn1cnc2sc(C(=O)NCCCN3CCOCC3)c(C)c2c1=O	-1	0	0	2	0	3	/	/
C=C(C)Cn1c2ccc(NC(=O)NCc3ccc(F)cc3)cc2c(=O)n1C	/	2	/	/	30*	3	10	15*
CCOC(=O)c1c(NC(=O)C2CCCN(S(=O)(=O)c3ccc(C)cc3)C2)sc2c1CCCC2 (centres undefined)	-2	-1	-2	-3	0	4	/	/
Cc1cccn2c(=O)c3cc(C(=O)NCC4CCCO4)c(=N)n(CCN4CCOCC4)c3nc12 (centres undefined)	3	2	-1	11	14*	1	9	9.4*
COCCCn1c(=N)c(C(=O)NCC2CCCO2)cc2c(=O)n3ccccc3nc21 (centres undefined)	-9	0	3	-3	33*	-1	11	15*
CCc1cc(=O)oc2c3c(cc(OCC(=O)NCc4ccncc4)c12)OC(C)(C)CC3	0	2	6	-10	6	-3	/	/
CN1CCN(Cc2c(O)c(Cl)cc3c(-c4ccccc4)cc(=O)oc23)CC1	-2	0	-1	2	17*	-7	14*	11*
Cc1ccccc1NC(=O)[C@@H]1CC(=O)O[C@@H]1c1ccccc1	/	/	/	/	0	-3	/	/
CCc1cc2c(=O)c(-c3cscn3)coc2c(CN(C)C)c1O	-4	-1	4	3	30*	-1	63*	71*
Cc1csc(NC(=O)c2cccn2C)n1	2	-1	0	1	0	-1	/	/
CCOc1cccc2sc(=NC(=O)c3ccco3)n(CC(=O)OC)c12	0	-1	1	5	-4	5	/	/
O=C(Oc1ccc2c3c(c(=O)oc2c1)CCC3)c1ccco1	0	-1	1	7	578*	-8	774*	820*
Cc1cc(C)n2c(Br)c(CN3CCCC(C)C3)nc2n1 (centres undefined)	-6	-2	-3	-1	15*	-2	14*	16*
CC(CNC(=O)[C@@H](Cc1ccccc1)NC(=O)[C@H]1O[C@@H](n2cnc3c(=O)[nH]c(N)nc32)[C@H](O)[C@@H]1O)c1ccccc1 (some centres undefined)	/	-1	/	/	0	3	/	/
COc1ccc(C2C=C(c3ccc(Br)cc3)Nc3nc(N4C(=O)CCC4=O)nn32)cc1 (centres undefined)	-1	-1	0	-6	29*	11	-81	-73
O=C1[C@@H](C2CCCCC2)[C@@H]2c3ccccc3C=NN2[C@@H]2c3ccccc3C=NN12	/	/	/	/	0	-10	/	/
N#CC1=C(N)C(C#N)(C#N)C(c2ccncc2)C2CN(C(=O)OCc3ccccc3)CC=C12 (centres undefined)	4	1	0	-7	17*	11	36*	35*
SMILES	PP1 counter	PG9 Ab binder	PP5 inh	JMJD2C inh	KLK7 zymogen act	Rev-erbA mod	KLK7 act conf	EDANS-DABCYL int
CC(C)CCNC(=O)C1CCCN(C(=O)c2ccc3c(c2)NC(=O)CS3)C1 (centres undefined)	/	/	/	/	0	6	/	/
CN(c1ccccc1)S(=O)(=O)c1cccc(NC(=O)C2=NN(c3ccccc3)C(=O)CC2)c1	/	-1	/	7	53*	-6	12	8.6*
Cc1nc(N2CCC(C)CC2)c2c(C)c(C(=O)Nc3cccc(C(F)(F)F)c3)sc2n1	-4	0	4	1	0	0	/	/
COc1ccc2c(c1OC)C(=O)OC2CC(=O)c1ccc(O)cc1 (centres undefined)	-1	1	4	-4	20*	1	7	6.3*
CCOC(=O)N1CCN(C(=O)C[C@H]2C[C@@]3(C(=O)OC)C(=C[C@H](COCc4ccccc4)O[C@@H]3C)N(CCC3=CCCCC3)C2=O)CC1	/	1	/	/	0	0	/	/
COc1ccccc1NC(=O)OC1CC2CC1[C@H]1CCCCN1[C@H]2Cc1ccccc1 (some centres undefined)	/	/	/	/	0	1	/	/
O=C(Nc1ccc(-c2nc3ccccc3s2)cc1)C1=COCCO1	4	0	-1	-4	0	9	/	/
C=CCOc1ccccc1C1C2=C(CC(C)(C)CC2=O)Nc2c1c(=O)n(C)c(=O)n2C (centres undefined)	-3	-1	1	-7	6	-8	/	/
Cc1ccc(S(=O)(=O)c2c(N)n(NC(=O)c3ccco3)c3nc4ccccc4nc23)cc1	-3	2	1	15	46*	-2	4	6.0*
Cc1ccc(S(=O)(=O)NCC2CCN(C(=O)C(=O)c3cccs3)CC2)cc1	/	-1	/	/	0	-6	/	/
